According to PubChem BioAssay AID463082 (The Scripps Research Institute Molecular Screening Center, 2010):
Screen size: about 330,000 compounds; about 4,900 (1.5%) were called active.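 Rule for the calls: active = inhibition above the mean inhibition across the screen plus 3 SD (cut at about 25% in these data); inactive = the rest.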 Many of the other results were omitted from the sample, so actives are more common in it than they were.

The molecules below were run against Platelet-activating factor acetylhydrolase (Homo sapiens) (UniProt Q13093) (assay: inhibition of plasma PAF acetylhydrolase – biochemical, fluorescence polarization, human, primary screen (AID 463082;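 note: inhibitors block binding of the rhodamine activity-based probe so polarization drops; 0% = enzyme with DMSO and 100% = wells lacking pPAFAH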)). Details: recombinant pPAFAH, FP-rhodamine probe fluorescence polarization; at 3.39 µM; hits give high values.
Platelet-activating factor acetylhydrolase (Homo sapiens), sequence (Q13093 whole entry, looked up): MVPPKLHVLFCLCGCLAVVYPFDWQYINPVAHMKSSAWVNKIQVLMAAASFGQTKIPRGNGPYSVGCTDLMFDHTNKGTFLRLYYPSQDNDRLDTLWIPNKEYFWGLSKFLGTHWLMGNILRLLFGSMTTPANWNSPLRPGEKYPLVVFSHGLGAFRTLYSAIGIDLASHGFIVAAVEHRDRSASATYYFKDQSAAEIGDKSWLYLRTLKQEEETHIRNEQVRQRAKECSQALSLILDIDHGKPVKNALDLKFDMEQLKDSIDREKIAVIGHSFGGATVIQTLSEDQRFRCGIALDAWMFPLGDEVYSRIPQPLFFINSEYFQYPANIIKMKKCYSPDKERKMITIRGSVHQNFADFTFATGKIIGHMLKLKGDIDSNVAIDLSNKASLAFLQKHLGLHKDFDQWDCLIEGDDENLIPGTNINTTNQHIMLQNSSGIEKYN
For C/C(=N/N1CCN(Cc2cccc3ccccc23)CC1)c1cccnc1, the inhibition was -3.57% (inactive). For COc1cccc(NC(=O)NCCN2CCCCC2)c1, the inhibition was 3.86% (inactive). In the case of CC(Oc1ccc(Br)cc1)C(=O)NCC(c1ccco1)N1CCCCC1 (stereo unspecified), the inhibition is reported as 1.84% (inactive). For O=C1C(=O)N(CCCO)C(c2ccccc2)/C1=C(\O)c1ccc(Br)cc1 (stereo unspecified), the inhibition was 2.67% (inactive). With Cc1ccsc1C(=O)OCC(=O)NCCc1ccccc1 the inhibition was 2.4% (inactive). C=CCN1C=C2C(=O)C(C)(OC(=O)CCc3ccccc3)C(=O)C=C2C=C1c1ccc(C#N)cc1 (stereo unspecified) was tested, and the inhibition was 12.6% (inactive). In the case of Fc1ccccc1/C=C1\CCCC2=C1Nc1ncnn1C2c1ccccc1F (stereo unspecified), the inhibition is reported as 14% (inactive). For Cc1ccc(C(=O)N/C(=C/c2cccs2)C(=O)NCC2CCCO2)cc1 (stereo unspecified), the inhibition was -4.31% (inactive). Cn1nccc1NC(=O)Nc1ccc(OC(F)(F)F)cc1 was tested, and the inhibition was -4.08% (inactive). COC(=O)c1ccc(C(NC(=O)OCc2ccccc2)/C(F)=C/[C@@H](C)C(=O)O)cc1 (stereo partly specified) was tested, and the inhibition was 6.41% (inactive). In the case of O=C(Nc1ccc(F)cc1)N1CCN(c2ccc(F)cc2)CC1, the inhibition is reported as -4.2% (inactive). With Oc1c(Cl)cc(Cl)c(Cl)c1Cc1c(O)c(Cl)cc(Cl)c1Cl the inhibition was 68.2% (active). With Cc1ccc(S(=O)(=O)N2CCN(C(=O)COC(=O)CNC(=O)c3ccc(C(C)(C)C)cc3)CC2)c(C)c1 the inhibition was 18% (inactive). In the case of COc1ccc(S(=O)(=O)NCC(c2ccco2)N2CCOCC2)cc1 (stereo unspecified), the inhibition is reported as -0.61% (inactive). COCCNC(=O)Nc1ccc2nc(-c3ccco3)c(-c3ccco3)nc2c1 was tested, and the inhibition was 75.6% (active). In the case of Cc1ccc(NC(=O)CN2CCCCC2)c2c1CC(C)(C)O2, the inhibition is reported as 1.85% (inactive). With C[C@H](CO)N1C[C@H](C)[C@@H](CN(C)C(=O)Nc2ccc3c(c2)OCO3)Oc2c(cccc2N(C)C)C1=O the inhibition was 3.8% (inactive). In the case of Cc1nn(CC(=O)Nc2ccc3c(c2)OCO3)c(C)c1[N+](=O)[O-], the inhibition is reported as -3.11% (inactive). COc1cccc(-c2coc3cc4oc(=O)c(CC(=O)O)c(C)c4cc23)c1 was tested, and the inhibition was 2.78% (inactive). With O=C(COC(=O)c1ccccc1F)Nc1cc(S(=O)(=O)N2CCOCC2)ccc1N1CCCC1 the inhibition was 5.42% (inactive). In the case of CC1=C/C(=N\OS(=O)(=O)c2ccccc2)C=CC1=O, the inhibition is reported as 0.71% (inactive). For COC(=O)c1sc(N2CCN(Cc3ccccc3)CC2)nc1N, the inhibition was 5.95% (inactive). In the case of CN(C)S(=O)(=O)c1cccc(-c2nn(-c3ccccc3)cc2/C=C2\SC(=S)N(CC(=O)O)C2=O)c1, the inhibition is reported as 38.2% (active). For CCOC(=O)c1c(C)oc2ccc(OCC(=O)N(CC)CC)cc12, the inhibition was -9.45% (inactive). In the case of COc1cccc(CNC(=O)c2nnn(CC(=O)Nc3cc(Cl)ccc3C)c2N)c1, the inhibition is reported as -8.08% (inactive). O=C1c2ccccc2NC(c2ccc(-c3cccc(Cl)c3)o2)N1O (stereo unspecified) was tested, and the inhibition was 7.56% (inactive). For CC(C)C(C)(C#N)NC(=O)CSc1nncn1-c1ccccc1 (stereo unspecified), the inhibition was 3.15% (inactive). In the case of O=C(O)c1ccc(N/N=C/c2cn(-c3ccccc3)nc2-c2cccs2)cc1, the inhibition is reported as 34% (active). With COc1cc(C2CC(=O)N3CN(Cc4ccccc4)CSC3=C2C#N)ccc1OCc1ccccc1 (stereo unspecified) the inhibition was 35.3% (active). In the case of CCN(CCCNC(=O)C1CCN(S(=O)(=O)c2cnc[nH]2)CC1)c1ccccc1, the inhibition is reported as -2.66% (inactive). Cc1ccc(C(=O)O)cc1-c1ccc(/C=C2\SC(=O)N(CC(=O)Nc3ccc4c(c3)OCO4)C2=O)o1 was tested, and the inhibition was 30.2% (active). For Cc1ccc(S(=O)(=O)NCC(=O)NNC(=O)c2ccc(Br)cc2)cc1C, the inhibition was -3.03% (inactive). For Cc1ccc(C)c(S(=O)(=O)Nc2cc(C)on2)c1, the inhibition was -1.93% (inactive). Cc1c(CC(=O)N2CCN(C(=O)C3COc4ccccc4O3)CC2)c(=O)oc2c(O)c(O)ccc12 (stereo unspecified) was tested, and the inhibition was 80.7% (active). With CCCCOc1ccc(N(CC(=O)NC(C)C)C(=O)CCC(=O)Nc2ccccn2)cc1 the inhibition was 28.3% (active). COC(=O)c1c(NC(C)=O)sc(C(=O)Nc2ccccc2OC)c1C was tested, and the inhibition was -5.75% (inactive). With O=C(NCCN1CCOC1=O)C1CCC(=O)N(CCc2ccc(Cl)cc2)C1 (stereo unspecified) the inhibition was 6.31% (inactive). O=C(NCCc1ccco1)c1nn(Cc2ccccc2)c(=O)c2ccccc12 was tested, and the inhibition was 1.41% (inactive). For CN(C)c1ccc(C(=S)N2CCN(C(=S)Nc3ccc(Cl)cc3)CC2)cc1, the inhibition was 1.77% (inactive). For Cc1cc(N2CCCC2)ccc1NC(=O)COc1ccc(Cl)cc1, the inhibition was 27.4% (active). In the case of N#CC(Cc1cc2ccccc2n1S(=O)(=O)c1ccccc1)OCc1ccccc1 (stereo unspecified), the inhibition is reported as 3.57% (inactive). COc1ccccc1C(CNC(=O)c1cccc(NS(=O)(=O)c2ccc(Br)cc2)c1)N(C)C (stereo unspecified) was tested, and the inhibition was 4.01% (inactive). For O=S(=O)(Nc1ncnc2sccc12)c1cccc(F)c1, the inhibition was 12.2% (inactive). In the case of CCOC(=O)C1(Cc2ccc(Cl)cc2)CCN(C(=O)C2=NNC(=O)CC2)CC1, the inhibition is reported as 1.54% (inactive). CCOC(=O)c1c(C)oc2cc(Br)c(OCC(N)=O)cc12 was tested, and the inhibition was -0.28% (inactive). With COc1cc(CNC2CCCC2)c(Br)cc1OCc1ccccc1 the inhibition was 1.42% (inactive). In the case of Cc1cc(NC(=O)C(C)N2C(=O)c3ccccc3S2(=O)=O)no1 (stereo unspecified), the inhibition is reported as 5.49% (inactive). In the case of Cc1cccc(CCNS(=O)(=O)c2ccc(S(=O)(=O)NC3CCCC3)cc2)c1, the inhibition is reported as 27.3% (active). With Fc1ccc(-n2c(Cc3ccccc3)nnc2SCc2nc(-c3ccc(Cl)cc3)no2)cc1 the inhibition was 8.28% (inactive). In the case of NCCN1CCN2C(=O)CN(C(=O)c3ccccc3)CC12 (stereo unspecified), the inhibition is reported as 0.84% (inactive). For Cc1cc(NC(=O)CSC2=NS(=O)(=O)c3cc(Cl)ccc3N2)no1, the inhibition was -4.37% (inactive). CCc1cc2c(=O)c(-c3nc4ccccc4n3C)c(CCCC(=O)O)oc2cc1OC(=O)C(C)(C)C was tested, and the inhibition was 3.51% (inactive). With COc1cccc(/C=N/NC(=O)c2[nH]nc3c2CCc2ccccc2-3)c1O the inhibition was 43.7% (active). In the case of Cc1ccc(S(=O)(=O)NCc2cn3ccsc3n2)c(C)c1, the inhibition is reported as 3.63% (inactive). For CCOC(=O)c1sc(NC(=O)C2CSC3(C)CCC(=O)N23)nc1C (stereo unspecified), the inhibition was 0.96% (inactive). For O=C1NN(c2ccccc2)C(=O)/C1=C/c1ccc(-c2cccc(C(=O)O)c2)o1, the inhibition was 18.6% (inactive).
